Active and inactive are the calls of the source. Rule as the data show it: active = fold change mostly below about -2 (no sharp cut-off); inactive = mostly above about -1.8.
Test: modulation of TERT promoter-driven luciferase – cell-based, luciferase reporter, human, primary screen (AID 1259240)
Conditions: A2780 TERT promoter luciferase reporter, 16 h; at 20 µM, fold versus average of vehicle-only wells

Row | Compound | fold change | outcome
1 | CC(C)OCCCNC(=O)c1ccc(NC2=NC3CS(=O)(=O)CC3S2)cc1 (centres undefined) | 1.22 (inactive) | –
2 | CCn1c(SCC(=O)Nc2nnc(C)s2)nnc1-c1c[nH]c2ccccc12 | – | inactive
3 | CCOC(=O)c1sc(NC(=O)c2cc(C)no2)c(C(=O)OCC)c1C | 1.26 (inactive) | –
4 | c1coc(CSc2nc3ccccc3n3cnnc23)c1 | 1.16 (inactive) | –
5 | CCCn1c(OC)nc2c1c(=O)n(C)c(=O)n2C | -1.58 (inactive) | –
6 | CCOC(=O)c1sc2nccc3c2c1N=CN3c1ccccc1 | -1.96 (inactive) | –
7 | CN(CC(=O)NC1CCCc2ccccc21)S(=O)(=O)c1ccc2c(c1)CCC(=O)N2 (centres undefined) | 1.18 (inactive) | –
8 | CN(CC(=O)Nc1ccc(Br)cc1)S(=O)(=O)c1ccc2c(c1)CCC(=O)N2 | -1.38 (inactive) | –
9 | CCOc1cc2c(cc1OCC)C(c1cc(OC)c(OC)c(OC)c1)CC(=O)N2 (centres undefined) | -1.02 (inactive) | –
10 | O=S1(=O)NC(=NC2CCCCCC2)c2ccccc21 | – | inactive
11 | O=C1CCCC2=C1C(c1ccccc1Cl)n1nc(-c3ccccc3)nc1N2 (centres undefined) | – | inactive
12 | CC(C)CCNS(=O)(=O)c1ccc2c(c1)n(C)c(=O)c(=O)n2C | 1.28 (inactive) | –
13 | Cc1ccc(CN2C(=O)C(C(C)C(=O)NCC3CCCO3)Sc3ccccc32)cc1 (centres undefined) | -1.61 (inactive) | –
14 | CCOC(=O)N1CCC(Nc2c(N3CCCCC3C)c(=O)c2=O)CC1 (centres undefined) | 1.02 (inactive) | –
15 | c1cnc2c(SCc3cn4ccccc4n3)cccc2c1 | -1.15 (inactive) | –
16 | c1ccn2c(SCc3ccc4c(c3)OCCO4)nnc2c1 | 1.6 (inactive) | –
17 | COC(=O)CSc1nnc2c3c4c(sc3nc(C)n12)CCCC4 | -1.45 (inactive) | –
18 | CCCCN1C(=O)/C(=C2\SC(N3CCCCC3)=NC2=O)c2ccccc21 | -8.65 (active) | –
19 | Cc1c(NC(=O)C2CC(c3ccc(F)cc3)=NO2)c(=O)n(-c2ccccc2)n1C (centres undefined) | 1.46 (inactive) | –
20 | CN(C)S(=O)(=O)N(CC(=O)Nc1ccccc1F)c1ccccc1 | -1.38 (inactive) | –

Row | Compound | fold change | outcome
21 | CCn1c2ccccc2c2nnc(SCC(=O)Nc3nnc(C(C)C)s3)nc21 | -1.93 (inactive) | –
22 | O=C1Nc2ccccc2N(O)N1c1cc(-c2cccc(Cl)c2)no1 | 1.45 (inactive) | –
23 | Cc1ccc(-c2n[nH]c3c2C(c2ccccn2)N(c2ccc(C(=O)O)cc2)C3=O)cc1 (centres undefined) | -1.91 (inactive) | –
24 | Cn1c(SCC(=O)Nc2ccc(F)cc2)nnc1-c1c[nH]c2ccccc12 | – | inactive
25 | COc1cccc(C2C(C#N)=C(N)Oc3n[nH]c(-c4ccc(Br)cc4)c32)c1OC (centres undefined) | -1.08 (inactive) | –
26 | COc1ccc(Br)cc1/C=c1\sc2nc(-c3ccco3)nn2c1=O | 1.22 (inactive) | –
27 | CCc1ccc2[nH]cc(S(=O)(=O)c3ccc(C)c(C)c3)c(=O)c2c1 | 1.15 (inactive) | –
28 | CN(CC(=O)NCC1CCCO1)S(=O)(=O)c1ccc2c(c1)c(=O)n(C)c(=O)n2C (centres undefined) | 1.06 (inactive) | –
29 | CCc1nccn1S(=O)(=O)c1ccc(OC)c(OC)c1 | -2.54 (active) | –
30 | c1ccc(-c2nnc3ccc(NCCCN4CCc5ccccc5C4)nn23)cc1 | -1.21 (inactive) | –
31 | O=C(NCc1ccc(Cl)cc1)c1c[nH]n2c(=O)cc(C3CCNCC3)nc12 | -1.87 (inactive) | –
32 | O=C(CN1C(=O)C2(OCCO2)c2ccccc21)c1ccc(F)cc1 | 1.12 (inactive) | –
33 | c1ccc(CN2CCN(c3nnc(Cc4cccnc4)c4ccccc34)CC2)cc1 | 1.04 (inactive) | –
34 | O=C(Cn1ncc2c3ccccc3n(Cc3ccc(Cl)cc3)c2c1=O)NC1CC1 | -1.11 (inactive) | –
35 | Cc1cc(C(=O)Nc2ccc(F)cc2F)on1 | 1.55 (inactive) | –
36 | COCCn1c(SCC(=O)Nc2cc(C)on2)nc2c(c1=O)SC(C)C2 (centres undefined) | -1.21 (inactive) | –
37 | CCOc1ccc(-n2c(C)c(C(C)=O)c3cc(OCC(N)=O)ccc32)cc1 | -1.01 (inactive) | –
38 | COC(=O)CSc1nnc2sc3ccccc3n12 | -1.32 (inactive) | –
39 | CCS(=O)(=O)N1CCN(Cc2c[nH]c3ccccc23)CC1 | -1.08 (inactive) | –

Reference: PubChem BioAssay AID1259240 (Keith Lab, Institute of Cancer Science, University of …, 2017)
